Reference: PubChem BioAssay (NCI)
Compounds without any hit were thinned out: in the full panel of roughly 83,000, 20% have a hit.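 Method: cells in 96-well plates; compound added at one concentration; 48 h incubation; percent growth measured; values under 10 scored active.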 Active and inactive are the calls of the source.

What follows are compounds tested on HL-60(TB) leukemia (assay: NCI-60 one-dose screen, 48 h (100 = growth as untreated, 0 = no growth, -100 = all killed)). Conditions: 10 µM unless noted.

| Compound | growth |
| --- | --- |
| COc1ccccc1CNCCCN1C(=O)c2ccc3c4c(ccc(c24)C1=O)C(=O)N(CCCCNCCCN)C3=O | -34.2% (active) |
| CCN(CC)CCCC(C)Nc1ccnc(/C=C/c2ccc(Cl)cc2)c1 (stereo not given) | 65.9% (inactive) |
| CCN1CCN(CC(=O)Nc2nc3ccc(NCc4ccc(Br)cc4)cc3s2)CC1 | 20.1% (inactive) |
| Cc1ccc2c(c1)sc1nc(-c3c[nH]c4ccccc34)c(Nc3ccccc3)n12 | 97% (inactive) |
| COc1cccc(/C=C2\CCc3ccccc3C2=O)c1 | 63.2% (inactive) |
| COc1cc(CSc2nc3ccc(Cl)cc3c(=O)n2-c2ccccc2)cc(OC)c1OC | 90.8% (inactive) |
| O=C(CN1CCN(c2cc3c(cc2F)c(=O)c(C(=O)O)cn3C2CC2)CC1)N/N=C/c1ccncc1 | 98% (inactive) |
| COc1ccc(/C=C(\C#N)n2nnc3c(F)cccc32)cc1 | -5.39% (active) |
| COc1ccc(-c2c(NC(=O)Nc3ccc(Cl)c(C(F)(F)F)c3)cnn2-c2ccc(S(N)(=O)=O)cc2)cc1 | -15% (active) |
| CC(C)(C)c1cc(Cl)c(O)c(CNCCO)c1 | 117% (inactive) |
| O=C1/C(=C/c2ccc([N+](=O)[O-])cc2)COc2ccc(O)cc21 | 50.9% (inactive) |
| COc1cc(C(=O)c2c(-c3ccccc3)oc3c(OC)cccc23)cc(OC)c1OC | -6.56% (active) |
| COc1ccc(/C=N\Nc2nc(SCCC(C)C)nc(-c3ccc(OC)cc3)c2C#N)cc1 | 34% (inactive) |
| COc1cc(C2CC(c3ccc(Nc4ccnc5cc(Cl)ccc45)cc3)=NN2C=O)cc(OC)c1OC (stereo not given) | 19.7% (inactive) |
| CS(=O)(=O)Nc1cc(-c2ccc3ncnc(Nc4ccc(OCc5ccccn5)c(Cl)c4)c3c2)cnc1Cl | 4.82% (active) |
| CCc1nc(N)nc(N)c1C#CC(C)c1cc(-c2ccnc(C)c2)c2oc(C)nc2c1 (stereo not given) | -42.4% (active) |
| CCNc1nc(O)c(/C=C2\C=Nc3ncccc32)s1 | -22.4% (active) |
| CC1(C)C(=O)/C(=C\c2ccccn2)C[C@]2(C)[C@H]3CC[C@@H]4[C@@H](C(=O)/C=C/c5ccccn5)CC[C@@]4(C)[C@]3(C)CC[C@@H]12 | -14.4% (active) |
| Cc1cccc(Cl)c1NC(=O)c1cnc(Nc2cc(N3CCOCC3)cc(S(C)(=O)=O)c2)s1 | 110% (inactive) |
| CC(NC(=O)c1ccccc1)C(=O)Nc1ccccc1 (stereo not given) | 107% (inactive) |

| Compound | growth |
| --- | --- |
| CCOC(CNCc1cc(C)c2[nH]c3ccccc3c2c1C)OCC | 86% (inactive) |
| CSc1nc2ncnc(SC)c2[nH]1 | 118% (inactive) |
| CCOC(=O)c1cc(C(=O)c2ccc(O)c(O)c2)n2ccc(-c3ccn4c(C(=O)c5ccc(O)c(O)c5)cc(C(=O)OCC)c4c3)cc12 | 73.8% (inactive) |
| Cn1cc(-c2nonc2-c2cn(C)c3ccc(F)cc23)c2cc(F)ccc21 | 17.3% (inactive) |
| Nc1n[nH]c(=S)n1-c1ccc(Cl)cc1 | 82.6% (inactive) |
| O=C(NC1CC1)c1ccc(-c2nc3ccc4[nH]ncc4c3c3c2CCCC3)cc1 | 28.6% (inactive) |
| Cc1oc(-c2ccccc2Cl)cc1C(=O)Nc1ccc(S(N)(=O)=O)cc1 | 102% (inactive) |
| O=C(O)c1ccc(N=CC(=O)c2ccc(-c3ccccc3)cc2)cc1 | 77.4% (inactive) |
| Cc1c(C)n(CC(O)CNC2CCCCC2C)c2ccccc12 (stereo not given) | -13.8% (active) |
| COc1ccc(C2=Nc3c/c(=C\c4c(O)[nH]c5cc(Cl)ccc45)ccc3=N2)cc1 | 12.4% (inactive) |
| C/C1=C\CC[C@@]2(C)O[C@H]2[C@H]2OC(=O)C(CN3CCN(CC4C(=O)O[C@H]5[C@H]4CC/C(C)=C/CC[C@@]4(C)O[C@@H]54)CC3)[C@@H]2CC1 (stereo not given in full) | 98.7% (inactive) |
| c1ccc(-c2nc3sc(C(c4ccccc4)c4ccccc4)nn3c2-c2ccccc2)cc1 | 112% (inactive) |
| COc1cc(F)c(/C=C/c2cc(/C=C/c3cc(OC)c(OC)cc3F)on2)cc1OC | 85.2% (inactive) |
| N#Cc1c(N)nc2c(c1N)C(c1ccc(F)cc1)c1ccc(N)cc1O2 (stereo not given) | 110% (inactive) |
| CCCCCCC(CCCC)COC(=O)c1ccc(Cl)cc1 (stereo not given) | 100% (inactive) |
| Cc1cc2nc3ccc(N=Nc4ccc(N(C)C)cc4)cc3n(-c3ccccc3)c-2cc1=N | -2.79% (active) |
| Oc1ccccc1-c1nnc(COc2ccc(Cl)cc2Cl)o1 | 3.89% (active) |
| CCOC(=O)c1c(C)nc2c(c1N)/C(=C/c1ccc(OC)cc1)C(=O)N2Cc1ccc(F)cc1 | 4.72% (active) |
| COc1ccc2nc3ccccc3c(NCc3ccccc3)c2c1 | 8.18% (active) |
| COc1ccc2c(=O)c(OC)c(-c3cc(OC)c(OC)c(OC)c3)oc2c1 | 85.1% (inactive) |
